We go through seven compounds from PubChem BioAssay (Tox21).

Assay [1] can be described thus: Nuclear factor erythroid 2-related factor 2/antioxidant responsive element (Nrf2/ARE) small molecule agonists: qHTS cell viability counter screen in human keratinocytes (AID 1919968; active = well fitted curve in the direction sought with a large enough effect in the repeat runs; an effect the other way counts as inactive or inconclusive; also: nearly all actives have a fitted effect of over 55% in size; also: potency is read from the fitted curve at half-maximal effect). The gist of the method:
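Fluorescence read-out from CellTiter-Fluor after 1 h at 37 C. Wells held HaCaT-derived ARE-luciferase reporter cells (1,500/well) treated 23 h with DMSO-dissolved compounds. Run in the same wells as the luciferase agonist read.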
On the technique in general: In qHTS, concentration-response curves come from the screen itself.

Assay [2] is described as follows: Nuclear factor erythroid 2-related factor 2/antioxidant responsive element (Nrf2/ARE) small molecule agonists: luciferase reporter gene qHTS assay in human keratinocytes (AID 1919969). Also: nearly all actives have a fitted effect of over 35% in size. Also: potency is read from the fitted curve at half-maximal effect. On the technique in general: A reporter such as luciferase makes a cellular process visible.
The target in assay [3] is Gonadotropin-releasing hormone receptor (Homo sapiens) (UniProt P30968). In words: Human gonadotropin-releasing hormone receptor (GnRHR) small molecule agonists, calcium flux assay in GnRHR-HEK293 cells (AID 1920063). Also: nearly all actives have a fitted effect of over 35% in size. In short, it runs like this:
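Calcium-dye fluorescence, Ex/Em=480/540, recorded every 1 sec over 3 min after compound addition to GnRHR-HEK293 cells. Cells had been seeded 18 hours earlier and dye-loaded for 1 hour at 37 C. Fifteen concentrations, triplicates.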
(A change in cytosolic calcium serves as a functional read-out for many receptors and channels.)

Assay [4] addresses KiSS-1 receptor (Homo sapiens) (UniProt Q969F8). As to the kind of experiment: Human kisspeptin (KISS1R) small molecule agonists, calcium flux assay in KISS1R-HEK293 cells (AID 1920064; active = well fitted curve in the direction sought with a large enough effect in the repeat runs; an effect the other way counts as inactive or inconclusive). The gist of the method: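 Calcium flux read-out: kinetic fluorescence at Ex/Em=480/540, 1 s intervals over 3 min, after pin-tool compound addition to dye-loaded KISS1R-HEK293 cells. Fifteen concentrations, triplicates.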

The nature of assay [5]: G protein-coupled receptor (GPCR) small molecule agonists, calcium flux assay: HEK293 wild type cell line counter screen (AID 1920065). In short, it runs like this:
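Agonist mode; 18 h seeding at 37 C, 1 h dye load at 37 C; compounds pinned from DMSO, ATP as positive control; kinetic fluorescence 480/540 nm, 3 min, 1 s reads; 15 concentrations, triplicate.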

A short description of assay [6]: p53 small molecule agonists, cell-based qHTS assay with human liver microsomes (AID 1963577).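 Also: p53 response element beta-lactamase reporter cells with liver microsomes plus NADPH.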 The gist of the method: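 Steps: plate p53RE-bla cells, incubate 5 h at 37 C; add compound in DMSO; add microsomes (0.5 mg/mL final) and NADPH (0.5 mg/mL final); incubate 16 h at 37 C; add LiveBLAzer, 2 h RT; read fluorescence.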
The nature of assay [7]: p53 small molecule agonists, cell-based qHTS assay with rat liver microsomes (AID 1963578). In short, it runs like this: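 Metabolic activation is supplied by rat liver microsomes with NADPH (each 0.5 mg/mL final). p53RE-bla cells incubate with compound 16 h at 37 C; reporter activity is measured by LiveBLAzer fluorescence.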
Assay [8] is described as follows: p53 small molecule agonists, cell-based qHTS assay with rat liver microsomes: qHTS cell viability counter screen (AID 1963580). Also: nearly all actives have a fitted effect of over 45% in size. In short, it runs like this: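 Cytotoxicity counter screen: intracellular ATP read by CellTiter-Glo luminescence in the p53 reporter wells. HCT-116 p53RE-bla cells were treated for 16 h at 37 C alongside rat liver microsomes and NADPH, each 0.5 mg/mL final.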

Assay [9] in a line: p53 small molecule agonists, cell-based qHTS assay: qHTS cell viability counter screen (AID 1963581). Also: nearly all actives have a fitted effect of over 45% in size. The gist of the method: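 Cytotoxicity read-out: ATP-based luminescence (CellTiter-Glo, 30 min RT) measured in the same wells as the p53 reporter assay, HCT-116 p53RE-bla cells, 16 h compound exposure at 37 C.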
In assay [10] the target is 5-hydroxytryptamine receptor 2A (Homo sapiens) (UniProt P28223). As to the kind of experiment: 5-hydroxytryptamine receptor 2A (HTR2A) small molecule antagonists, cell-based qHTS assay (AID 1963586). Also: nearly all actives have a fitted effect of over 45% in size. In short, it runs like this: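 CHO cells stably expressing human HTR2A were plated for 18 h at 37 C, then loaded with calcium dye for 1 h. Compounds were preincubated 5 min at room temperature before DOI (4 nM solution) was added. Kinetic fluorescence was read for 3 min.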

Assay [11] has the same target. In words: 5-hydroxytryptamine receptor 2A (HTR2A) small molecule agonists, cell-based qHTS assay (AID 1963587). Also: nearly all actives have a fitted effect of over 30% in size. In short, it runs like this:
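Kinetic calcium-flux fluorescence (2 min, 1 sec intervals) after compound addition in agonist mode. HTR2A-CHO cells were cultured 18 h, then dye-loaded 1 h at 37 C.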

Assay [12] deals with Muscarinic acetylcholine receptor M1 (Homo sapiens) (UniProt P11229). As to the kind of experiment: Cholinergic receptor muscarinic 1 (CHRM1) small molecule antagonists, cell-based qHTS assay (AID 1963588). Also: nearly all actives have a fitted effect of over 40% in size. In short, it runs like this: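 Compounds were tested at 15 concentrations in three independent runs. Dye-loaded CHRM1-CHO cells were exposed 5 min at room temperature before stimulation by acetylcholine added at 50nM. Intracellular calcium was read kinetically on FDSS for 3 min.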

For assay [13] the target is unchanged. In words: Cholinergic receptor muscarinic 1 (CHRM1) small molecule agonists, cell-based qHTS assay (AID 1963589). Also: nearly all actives have a fitted effect of over 35% in size. The gist of the method: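 Calcium flux read-out: kinetic fluorescence at 1 sec intervals after pin-tool compound addition to dye-loaded CHRM1-CHO cells (human M1). Agonist mode; 15 concentrations tested in triplicate independent runs.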
Assay [14] is described as follows: cAMP Responsive Elements (CRE) small molecule agonists, cell-based qHTS assay (AID 1963590). The gist of the method: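 Beta-lactamase reporter readout: LiveBLAzer B/G FRET substrate, 2 h at room temperature, added after 3 h compound treatment of CRE-bla HEK 293T cells at 37 C/5% CO2.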
Assay [15] has as its target Beta-2 adrenergic receptor (Homo sapiens) (UniProt P07550). As to the kind of experiment: Adrenergic beta2 receptor (ADRB2) small molecule antagonists, cell-based qHTS assay (AID 1963592). Also: series mostly up to about 92 µM; nearly all actives have a fitted effect of over 50% in size. In short, it runs like this: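 Assay format: CHO-ADRB2 cells, 18-20hr seeding at 37C/5% CO2, then compound plus 1nM isoproterenol agonist mix for 0.5hr RT. Homogeneous time-resolved fluorescence cAMP detection after 1hr, expressed as 665/615 nm ratio.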

The target is the same in assay [16]. As to the kind of experiment: Adrenergic beta2 receptor (ADRB2) small molecule agonists, cell-based qHTS assay (AID 1963593).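 Also: CHO cells stably overexpressing human ADRB2.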 The gist of the method:
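CHO cells stably over-expressing ADRB2 were plated overnight at 37C, then dosed with compounds plus a stimulation mix containing 100uM IBMX and 25uM Ro-20-1724 for 0.5hr at room temperature. cAMP was measured by HTRF competition, 1hr.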

The target of assay [17] is D(2) dopamine receptor (Homo sapiens) (UniProt P14416). As to the kind of experiment: Dopamine D2 receptor (DRD2) small molecule agonists, cell-based qHTS assay (AID 1963594). Also: nearly all actives have a fitted effect of over 35% in size. In short, it runs like this: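 cAMP accumulation in DRD2-HEK293 cells measured by HTRF after 1 h detection; compounds added 10 min before NKH477 (200nM […]) forskolin-analogue stimulation, 30 min at room temperature, with Ro20-1724 present at 0.1 mM final.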

Assay [18] has the same target. As to the kind of experiment: Dopamine D2 receptor (DRD2) small molecule antagonists, cell-based qHTS assay (AID 1963595; active = well fitted inhibition curve with a large enough effect in the signal ratio in the repeat runs, with a control signal flat; the % refers to the signal ratio). The gist of the method:
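In this cell-based antagonist screen, compounds act for 10 min at room temperature before a 30 min challenge with 12 nM quinpirole and 200 nM NKH477. cAMP is quantified by HTRF competition in DRD2-HEK293 cells containing 0.1 mM Ro20-1724.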

A short description of assay [19]: p53 small molecule agonists, cell-based qHTS assay (AID 1963582; active = well fitted activation curve with a large enough effect in the signal ratio in the repeat runs, not every such curve was filed as active; the % refers to the signal ratio). The gist of the method:
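Fluorescence intensity read-out of a beta-lactamase reporter under a p53 response element. Cells were exposed to DMSO-dissolved compounds for 16 h at 37 C, then developed with FRET substrate for 2 h at RT.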

The nature of assay [20]: cAMP Responsive Elements (CRE) small molecule antagonists, cell-based qHTS assay (AID 1963591; active = well fitted inhibition curve with a large enough effect in the signal ratio in the repeat runs, not every such curve was filed as active; the % refers to the signal ratio). In short, it runs like this: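 HEK293T CRE-bla; 18 h preincubation; compound pin-transfer; NKH477 0.25 uM final, 3 h, 37 C; LiveBLAzer FRET substrate 2 h RT.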

Unmarked numbers belong to inactive results. Inconclusive results are not listed. Calls of active or inactive are those of the source. Unless noted, calls follow the shape of the full dose curve.
% is scaled to controls: 0 for no effect and ±100 for the full control effect.

5-hydroxytryptamine receptor 2A (Homo sapiens), sequence (P28223 whole entry, looked up): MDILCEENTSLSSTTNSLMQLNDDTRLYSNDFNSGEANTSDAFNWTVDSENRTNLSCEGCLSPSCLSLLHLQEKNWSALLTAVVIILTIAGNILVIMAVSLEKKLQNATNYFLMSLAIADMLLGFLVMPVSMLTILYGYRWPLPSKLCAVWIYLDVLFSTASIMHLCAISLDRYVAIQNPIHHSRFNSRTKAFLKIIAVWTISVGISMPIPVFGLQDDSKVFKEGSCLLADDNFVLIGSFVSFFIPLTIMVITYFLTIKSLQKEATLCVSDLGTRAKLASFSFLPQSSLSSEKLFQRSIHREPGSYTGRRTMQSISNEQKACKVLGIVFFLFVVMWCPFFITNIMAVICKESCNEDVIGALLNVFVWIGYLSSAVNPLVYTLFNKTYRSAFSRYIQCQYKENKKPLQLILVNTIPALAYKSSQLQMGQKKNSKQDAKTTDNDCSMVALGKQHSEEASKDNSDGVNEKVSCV
Muscarinic acetylcholine receptor M1 (Homo sapiens), sequence (P11229 whole entry, looked up): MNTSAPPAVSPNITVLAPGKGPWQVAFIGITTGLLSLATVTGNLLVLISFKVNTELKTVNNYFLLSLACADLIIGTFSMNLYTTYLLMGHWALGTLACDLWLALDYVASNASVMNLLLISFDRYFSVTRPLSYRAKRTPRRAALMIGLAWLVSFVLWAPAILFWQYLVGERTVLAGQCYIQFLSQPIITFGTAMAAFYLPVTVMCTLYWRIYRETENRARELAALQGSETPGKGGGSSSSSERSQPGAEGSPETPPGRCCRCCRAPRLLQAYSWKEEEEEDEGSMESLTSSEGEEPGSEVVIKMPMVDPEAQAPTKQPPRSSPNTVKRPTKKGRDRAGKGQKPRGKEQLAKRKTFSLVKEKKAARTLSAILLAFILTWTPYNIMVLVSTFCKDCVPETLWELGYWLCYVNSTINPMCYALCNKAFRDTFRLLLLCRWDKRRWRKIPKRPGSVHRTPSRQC
Gonadotropin-releasing hormone receptor (Homo sapiens), sequence (P30968 whole entry, looked up): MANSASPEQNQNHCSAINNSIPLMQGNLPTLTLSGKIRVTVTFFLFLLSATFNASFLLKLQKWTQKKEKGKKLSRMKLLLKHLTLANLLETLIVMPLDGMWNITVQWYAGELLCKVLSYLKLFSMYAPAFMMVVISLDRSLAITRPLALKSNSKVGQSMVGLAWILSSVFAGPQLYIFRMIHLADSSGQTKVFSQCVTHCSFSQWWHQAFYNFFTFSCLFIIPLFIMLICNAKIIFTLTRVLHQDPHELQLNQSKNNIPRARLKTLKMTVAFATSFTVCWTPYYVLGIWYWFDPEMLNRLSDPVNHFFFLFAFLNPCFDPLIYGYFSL
D(2) dopamine receptor (Homo sapiens), sequence (P14416 whole entry, looked up): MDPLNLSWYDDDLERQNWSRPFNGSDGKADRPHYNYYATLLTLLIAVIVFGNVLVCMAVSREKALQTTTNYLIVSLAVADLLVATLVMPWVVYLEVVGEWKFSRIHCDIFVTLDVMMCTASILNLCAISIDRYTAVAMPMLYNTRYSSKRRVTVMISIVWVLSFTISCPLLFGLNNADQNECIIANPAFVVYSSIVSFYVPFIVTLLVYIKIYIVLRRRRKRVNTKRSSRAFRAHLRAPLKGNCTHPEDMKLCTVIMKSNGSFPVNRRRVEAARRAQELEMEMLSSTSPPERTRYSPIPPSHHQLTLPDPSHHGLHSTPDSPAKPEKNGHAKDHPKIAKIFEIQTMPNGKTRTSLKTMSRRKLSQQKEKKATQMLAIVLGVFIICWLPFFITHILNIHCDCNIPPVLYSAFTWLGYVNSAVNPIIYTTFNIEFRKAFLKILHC
Beta-2 adrenergic receptor (Homo sapiens), sequence (P07550 whole entry, looked up): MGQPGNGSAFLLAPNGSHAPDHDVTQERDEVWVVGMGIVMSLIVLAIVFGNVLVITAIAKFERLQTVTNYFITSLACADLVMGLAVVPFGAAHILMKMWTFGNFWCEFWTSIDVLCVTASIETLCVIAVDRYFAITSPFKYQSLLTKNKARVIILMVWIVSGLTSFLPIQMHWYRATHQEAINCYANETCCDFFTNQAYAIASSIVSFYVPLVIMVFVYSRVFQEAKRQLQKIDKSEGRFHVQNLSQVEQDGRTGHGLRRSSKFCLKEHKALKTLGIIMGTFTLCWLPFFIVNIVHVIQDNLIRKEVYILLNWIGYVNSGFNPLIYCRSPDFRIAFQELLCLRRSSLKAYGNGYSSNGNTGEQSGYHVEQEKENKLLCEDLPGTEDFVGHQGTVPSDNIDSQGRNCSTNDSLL
KiSS-1 receptor (Homo sapiens), sequence (Q969F8 whole entry, looked up): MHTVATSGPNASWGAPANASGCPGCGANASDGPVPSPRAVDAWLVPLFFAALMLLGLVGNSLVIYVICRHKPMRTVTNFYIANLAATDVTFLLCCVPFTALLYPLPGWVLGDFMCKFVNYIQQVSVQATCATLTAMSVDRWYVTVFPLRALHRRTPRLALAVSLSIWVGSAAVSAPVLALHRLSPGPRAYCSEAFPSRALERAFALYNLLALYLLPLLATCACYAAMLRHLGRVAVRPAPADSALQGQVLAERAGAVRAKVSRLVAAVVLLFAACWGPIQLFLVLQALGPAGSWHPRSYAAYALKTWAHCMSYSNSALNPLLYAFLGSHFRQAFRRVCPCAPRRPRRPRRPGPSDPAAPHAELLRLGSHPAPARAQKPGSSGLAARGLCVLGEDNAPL

For `CC(=O)NO`, the Potency entry in [1], in assay [2], in assay [3], in assay [6], in assay [7] and in assay [8] was “inactive” each time. The Potency result in [9], in assay [10], in assay [11], in assay [12], in assay [13] and in assay [14] was “inactive” in each case. Moreover, the Potency result in assay [15], in assay [16], in assay [17] and in [18] was “inactive” in each case. Further, the outcome in [4] and in assay [5] was inactive.
For `CCn1cc(C(=O)O)c(=O)c2cc(F)c(N3CCN(C)CC3)cc21`, the activity change, negative = cytotoxicity in [1] is 14.8% [at 19 µM]; in [8], -0.739% [at 13.5 µM]; in [9], -4.59% [at 13.5 µM]. Also, the activity, positive = activation in assay [2] was -5.55% [at 19 µM]. For the same compound, the activity change in assay [3] was -1.03% [at 11.8 µM, stronger effect = higher value]. Further, the activation in [4] was -0.924% [at 15.8 µM]; in [5], -0.469% [at 11.8 µM]; in [6], 0.192% [at 13.5 µM]; in assay [7], -1.11% [at 13.6 µM]; in [19] it was -0.0544% [at 13.5 µM]; in assay [17], 19.5% [at 19 µM]. The activity change, negative = inhibition in assay [20] was -14.3% [at 18.9 µM]; in assay [15], 0.624% [at 19 µM]. The Potency result in assay [16] was “inactive”.
For `CN1[C@@H]2CC[C@H]1CC(OC(=O)C(O)c1ccccc1)C2` (stereo partly specified), the Potency entry in assay [1], in assay [2], in [3], in [6], in assay [7] and in assay [8] was “inactive” throughout. In addition, the Potency entry in assay [9], in assay [19], in [14], in [20], in [15] and in assay [16] was “inactive” each time. For the same compound, the Potency entry in [17] and in [18] was “inactive” in each case. For the same compound, the result in assay [4] and in [5] was inactive.
In the case of `Cc1cccc(Nc2ccncc2S(=O)(=O)NC(=O)NC(C)C)c1`, the Potency entry in assay [1], in [2], in [3], in assay [6], in assay [7] and in assay [8] was “inactive” throughout. The Potency entry in [9], in [19], in assay [14], in assay [15], in assay [16] and in assay [17] was “inactive” throughout. Also, in assay [18], the Potency entry is “inactive”. Besides, the result in assay [4] and in assay [5] was inactive.
In the case of `CC1(C)OC(=O)Nc2ccc(Br)cc21`, the Potency result in assay [1], in assay [2], in [3], in [6], in [7] and in assay [8] was “inactive” each time. The Potency entry in assay [9], in [19], in [11], in assay [12], in assay [13] and in assay [14] was “inactive” each time. Besides, the Potency entry in assay [15], in assay [17] and in assay [18] was “inactive” each time. In addition, the result in assay [4] and in [5] was inactive.
Regarding `O=C1OC(=O)c2cc([N+](=O)[O-])ccc21`, the Potency result in assay [1], in assay [2], in [3], in [6], in assay [7] and in assay [8] was “inactive” in each case. Moreover, the Potency result in [9], in assay [19], in [10], in assay [11], in assay [14] and in assay [20] was “inactive” in each case. Further, the Potency entry in assay [15], in assay [16], in assay [17] and in assay [18] was “inactive” throughout. Also, the outcome in assay [4] and in [5] was inactive.
For `CCN(CC)c1ccc(N)cc1`, the results for the Potency in assay [1] and in assay [2] were 22.3 µM (active) and 31.5 µM (active), respectively. The Potency result in assay [3], in [6], in [7], in assay [8], in assay [9] and in assay [19] was “inactive” each time. Further, the Potency result in assay [11], in assay [12] and in assay [15] was “inactive” throughout. Besides, the result in [4] and in assay [5] was inactive.
